Laboratory results as given in ChEMBL document CHEMBL1961873, “Compounds: GSK PKIS; Assays: Nanosyn kinase panel” (2012).

Columns and labels:
[1] = target: Platelet-derived growth factor receptor beta (Homo sapiens) (UniProt P09619); details: at 1 µM;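 further: each value is a mean percent inhibition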
[2] = target: Tyrosine-protein kinase FRK (Homo sapiens) (UniProt P42685); details: at 0.1 µM
[3] = target: Tyrosine-protein kinase FRK (Homo sapiens) (UniProt P42685); details: at 1 µM
[4] = target: Protein-tyrosine kinase 2-beta (Homo sapiens) (UniProt Q14289); details: at 0.1 µM
[5] = target: Protein-tyrosine kinase 2-beta (Homo sapiens) (UniProt Q14289); details: at 1 µM
[6] = target: Proto-oncogene tyrosine-protein kinase receptor Ret (Homo sapiens) (UniProt P07949); details: at 0.1 µM
[7] = target: Proto-oncogene tyrosine-protein kinase receptor Ret (Homo sapiens) (UniProt P07949); details: at 1 µM
[8] = tested on: Proto-oncogene tyrosine-protein kinase receptor Ret (Homo sapiens), P07949 [V804L]; details: at 0.1 µM
[9] = tested on: Proto-oncogene tyrosine-protein kinase receptor Ret (Homo sapiens), P07949 [V804L]; details: at 1 µM
[10] = tested on: Proto-oncogene tyrosine-protein kinase receptor Ret (Homo sapiens), P07949 [Y791F]; details: at 0.1 µM
[11] = tested on: Proto-oncogene tyrosine-protein kinase receptor Ret (Homo sapiens), P07949 [Y791F]; details: at 1 µM
[12] = target: Macrophage-stimulating protein receptor (Homo sapiens) (UniProt Q04912); details: at 0.1 µM
[13] = target: Macrophage-stimulating protein receptor (Homo sapiens) (UniProt Q04912); details: at 1 µM
[14] = target: Proto-oncogene tyrosine-protein kinase ROS (Homo sapiens) (UniProt P08922); details: at 0.1 µM
[15] = target: Proto-oncogene tyrosine-protein kinase ROS (Homo sapiens) (UniProt P08922); details: at 1 µM
[16] = target: Proto-oncogene tyrosine-protein kinase Src (Homo sapiens) (UniProt P12931); details: at 0.1 µM
[17] = target: Proto-oncogene tyrosine-protein kinase Src (Homo sapiens) (UniProt P12931); details: at 1 µM
[18] = target: Tyrosine-protein kinase Srms (Homo sapiens) (UniProt Q9H3Y6); details: at 0.1 µM
[19] = target: Tyrosine-protein kinase Srms (Homo sapiens) (UniProt Q9H3Y6); details: at 1 µM
[20] = target: Tyrosine-protein kinase SYK (Homo sapiens) (UniProt P43405); details: at 0.1 µM;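 further: reported percentages are mean inhibition values for SYK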

Sequence of Proto-oncogene tyrosine-protein kinase Src (Homo sapiens) (P12931 2-536 limits assumed): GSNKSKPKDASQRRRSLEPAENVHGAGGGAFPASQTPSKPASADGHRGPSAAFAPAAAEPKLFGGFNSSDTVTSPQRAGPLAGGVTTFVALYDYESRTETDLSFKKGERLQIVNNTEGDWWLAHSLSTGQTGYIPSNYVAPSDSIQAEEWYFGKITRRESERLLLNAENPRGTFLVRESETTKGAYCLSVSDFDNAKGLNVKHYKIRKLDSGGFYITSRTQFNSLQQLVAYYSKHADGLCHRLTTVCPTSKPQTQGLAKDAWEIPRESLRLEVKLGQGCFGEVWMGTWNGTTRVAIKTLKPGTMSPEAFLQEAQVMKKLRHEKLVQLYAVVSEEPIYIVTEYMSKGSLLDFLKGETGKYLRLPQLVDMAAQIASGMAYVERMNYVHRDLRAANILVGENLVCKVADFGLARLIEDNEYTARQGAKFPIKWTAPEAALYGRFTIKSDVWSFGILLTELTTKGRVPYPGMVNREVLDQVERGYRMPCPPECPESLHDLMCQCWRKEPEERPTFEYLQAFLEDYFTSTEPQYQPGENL
Sequence of Proto-oncogene tyrosine-protein kinase receptor Ret (Homo sapiens), P07949 [Y791F] (P07949 whole entry Y791F): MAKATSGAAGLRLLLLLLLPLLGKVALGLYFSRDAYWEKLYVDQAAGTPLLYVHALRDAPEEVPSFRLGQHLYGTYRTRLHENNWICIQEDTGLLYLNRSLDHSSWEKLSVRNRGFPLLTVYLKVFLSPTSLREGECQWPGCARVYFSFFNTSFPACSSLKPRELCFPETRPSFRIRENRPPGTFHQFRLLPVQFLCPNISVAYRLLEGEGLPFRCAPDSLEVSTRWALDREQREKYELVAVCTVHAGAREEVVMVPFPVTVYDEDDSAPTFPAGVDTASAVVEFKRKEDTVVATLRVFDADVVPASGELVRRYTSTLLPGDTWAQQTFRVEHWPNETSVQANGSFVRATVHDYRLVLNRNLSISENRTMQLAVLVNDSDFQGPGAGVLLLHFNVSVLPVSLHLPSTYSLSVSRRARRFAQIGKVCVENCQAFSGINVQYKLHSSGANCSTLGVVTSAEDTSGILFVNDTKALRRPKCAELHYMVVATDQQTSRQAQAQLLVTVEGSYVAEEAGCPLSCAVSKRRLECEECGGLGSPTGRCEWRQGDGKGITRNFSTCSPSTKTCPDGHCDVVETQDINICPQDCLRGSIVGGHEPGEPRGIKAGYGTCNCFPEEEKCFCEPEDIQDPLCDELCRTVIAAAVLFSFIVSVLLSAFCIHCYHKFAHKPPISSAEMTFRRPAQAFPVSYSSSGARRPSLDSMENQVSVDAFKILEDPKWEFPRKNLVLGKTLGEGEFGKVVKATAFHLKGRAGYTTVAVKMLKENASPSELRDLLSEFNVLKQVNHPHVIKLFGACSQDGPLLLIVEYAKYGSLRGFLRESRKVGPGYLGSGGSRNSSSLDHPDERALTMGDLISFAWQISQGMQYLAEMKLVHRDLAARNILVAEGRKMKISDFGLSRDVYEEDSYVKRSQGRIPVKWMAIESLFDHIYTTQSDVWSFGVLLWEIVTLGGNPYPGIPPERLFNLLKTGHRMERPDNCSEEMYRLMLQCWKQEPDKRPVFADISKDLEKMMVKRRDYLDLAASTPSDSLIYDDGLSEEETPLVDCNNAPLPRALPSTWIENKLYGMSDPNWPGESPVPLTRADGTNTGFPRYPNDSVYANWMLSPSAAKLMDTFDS
Sequence of Tyrosine-protein kinase FRK (Homo sapiens) (P42685 whole entry): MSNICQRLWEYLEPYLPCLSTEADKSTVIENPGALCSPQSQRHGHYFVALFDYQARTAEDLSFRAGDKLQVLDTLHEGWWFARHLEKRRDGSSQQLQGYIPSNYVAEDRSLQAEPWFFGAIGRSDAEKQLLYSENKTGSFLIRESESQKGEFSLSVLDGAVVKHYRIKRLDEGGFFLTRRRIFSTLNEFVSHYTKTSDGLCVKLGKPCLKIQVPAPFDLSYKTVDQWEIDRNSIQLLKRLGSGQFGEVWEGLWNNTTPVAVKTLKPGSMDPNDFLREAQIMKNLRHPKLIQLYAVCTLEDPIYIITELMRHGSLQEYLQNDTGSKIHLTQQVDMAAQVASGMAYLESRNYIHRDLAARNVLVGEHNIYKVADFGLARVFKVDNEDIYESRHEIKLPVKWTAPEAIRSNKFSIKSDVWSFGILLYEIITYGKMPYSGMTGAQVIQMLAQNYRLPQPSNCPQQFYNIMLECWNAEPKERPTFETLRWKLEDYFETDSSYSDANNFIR
Sequence of Platelet-derived growth factor receptor beta (Homo sapiens) (P09619 whole entry): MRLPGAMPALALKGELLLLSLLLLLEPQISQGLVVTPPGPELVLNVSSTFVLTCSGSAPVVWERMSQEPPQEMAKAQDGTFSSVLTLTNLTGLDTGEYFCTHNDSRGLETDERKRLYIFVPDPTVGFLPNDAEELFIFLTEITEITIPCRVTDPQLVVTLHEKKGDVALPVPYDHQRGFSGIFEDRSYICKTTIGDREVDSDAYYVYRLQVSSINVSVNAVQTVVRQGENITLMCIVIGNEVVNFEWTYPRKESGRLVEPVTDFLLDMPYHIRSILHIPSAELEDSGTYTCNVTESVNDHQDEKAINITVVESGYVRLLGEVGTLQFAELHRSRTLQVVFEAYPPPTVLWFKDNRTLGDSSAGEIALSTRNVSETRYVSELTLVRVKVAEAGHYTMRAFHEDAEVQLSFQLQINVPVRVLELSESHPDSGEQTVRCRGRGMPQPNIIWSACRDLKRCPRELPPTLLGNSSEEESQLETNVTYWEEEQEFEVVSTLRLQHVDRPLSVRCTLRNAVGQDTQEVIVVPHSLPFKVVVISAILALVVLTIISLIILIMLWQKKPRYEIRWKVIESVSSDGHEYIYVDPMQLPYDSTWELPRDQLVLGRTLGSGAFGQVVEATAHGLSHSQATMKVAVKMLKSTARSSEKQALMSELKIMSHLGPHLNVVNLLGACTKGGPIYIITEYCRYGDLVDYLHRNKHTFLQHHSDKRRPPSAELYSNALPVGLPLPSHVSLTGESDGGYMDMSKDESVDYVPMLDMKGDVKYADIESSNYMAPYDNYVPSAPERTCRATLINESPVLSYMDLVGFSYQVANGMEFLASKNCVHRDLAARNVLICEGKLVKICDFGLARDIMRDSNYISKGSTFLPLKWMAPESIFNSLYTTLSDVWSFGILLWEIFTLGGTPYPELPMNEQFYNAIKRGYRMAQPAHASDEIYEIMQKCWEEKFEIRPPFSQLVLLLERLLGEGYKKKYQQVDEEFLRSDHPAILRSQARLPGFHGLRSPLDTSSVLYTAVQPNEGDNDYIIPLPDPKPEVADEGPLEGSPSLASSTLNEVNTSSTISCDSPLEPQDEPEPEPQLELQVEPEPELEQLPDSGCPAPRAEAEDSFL
Sequence of Proto-oncogene tyrosine-protein kinase receptor Ret (Homo sapiens), P07949 [V804L] (P07949 whole entry V804L): as the sequence (P07949 whole entry Y791F) above, with F791Y, V804L counted along it
Sequence of Proto-oncogene tyrosine-protein kinase receptor Ret (Homo sapiens) (P07949 whole entry): as the sequence (P07949 whole entry Y791F) above, with F791Y counted along it
Sequence of Tyrosine-protein kinase Srms (Homo sapiens) (Q9H3Y6 whole entry): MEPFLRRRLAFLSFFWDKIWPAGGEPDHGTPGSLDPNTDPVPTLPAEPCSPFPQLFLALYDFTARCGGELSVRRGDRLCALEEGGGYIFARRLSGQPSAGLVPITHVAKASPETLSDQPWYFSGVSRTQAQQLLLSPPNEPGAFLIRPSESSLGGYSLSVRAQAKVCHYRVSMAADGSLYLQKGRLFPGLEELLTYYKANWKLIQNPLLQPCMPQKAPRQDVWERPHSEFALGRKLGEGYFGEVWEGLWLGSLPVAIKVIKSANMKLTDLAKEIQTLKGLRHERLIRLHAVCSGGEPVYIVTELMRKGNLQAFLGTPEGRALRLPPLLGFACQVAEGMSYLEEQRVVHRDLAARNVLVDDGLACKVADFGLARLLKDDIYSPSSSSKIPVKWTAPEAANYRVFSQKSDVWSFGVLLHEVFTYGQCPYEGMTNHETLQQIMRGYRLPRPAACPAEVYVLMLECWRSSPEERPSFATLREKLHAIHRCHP
Sequence of Protein-tyrosine kinase 2-beta (Homo sapiens) (Q14289 whole entry, looked up): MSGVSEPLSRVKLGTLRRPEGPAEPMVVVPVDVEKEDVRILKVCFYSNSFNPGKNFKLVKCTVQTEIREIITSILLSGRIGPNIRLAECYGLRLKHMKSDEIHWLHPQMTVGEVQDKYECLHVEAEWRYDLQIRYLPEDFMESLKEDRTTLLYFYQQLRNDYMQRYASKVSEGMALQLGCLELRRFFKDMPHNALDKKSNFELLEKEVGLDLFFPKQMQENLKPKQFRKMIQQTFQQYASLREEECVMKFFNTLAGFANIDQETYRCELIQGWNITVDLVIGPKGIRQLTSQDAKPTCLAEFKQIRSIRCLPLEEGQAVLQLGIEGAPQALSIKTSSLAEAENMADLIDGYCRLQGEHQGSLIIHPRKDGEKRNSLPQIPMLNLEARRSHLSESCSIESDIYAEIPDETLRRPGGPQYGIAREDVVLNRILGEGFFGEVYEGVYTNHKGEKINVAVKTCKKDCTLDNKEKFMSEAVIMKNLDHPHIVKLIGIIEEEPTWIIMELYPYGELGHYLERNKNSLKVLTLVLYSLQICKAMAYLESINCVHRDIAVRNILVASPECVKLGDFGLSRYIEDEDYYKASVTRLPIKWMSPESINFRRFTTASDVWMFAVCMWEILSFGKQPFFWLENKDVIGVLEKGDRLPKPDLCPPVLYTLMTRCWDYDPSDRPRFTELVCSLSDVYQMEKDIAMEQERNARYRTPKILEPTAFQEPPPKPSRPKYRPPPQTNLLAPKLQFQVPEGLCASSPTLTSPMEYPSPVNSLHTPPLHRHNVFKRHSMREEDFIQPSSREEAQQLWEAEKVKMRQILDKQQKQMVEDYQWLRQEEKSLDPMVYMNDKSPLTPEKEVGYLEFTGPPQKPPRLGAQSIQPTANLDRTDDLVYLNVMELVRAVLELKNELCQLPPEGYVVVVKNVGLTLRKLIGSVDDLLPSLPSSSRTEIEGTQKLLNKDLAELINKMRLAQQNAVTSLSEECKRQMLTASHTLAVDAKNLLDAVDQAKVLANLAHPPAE

## [O-][S+]1CCN(Cc2ccc(-c3ccc4ncnc(Nc5ccc(OCc6ccccc6)c(F)c5)c4c3)o2)CC1
[1]
  inhibition: 3.24%
[2]
  inhibition: 0.91%
[3]
  inhibition: 1.11%
[4]
  inhibition: 2.85%
[5]
  inhibition: -2.53%
[6]
  inhibition: 6.29%
[7]
  inhibition: 9.08%
[8]
  inhibition: 8.58%
[9]
  inhibition: 5.31%
[10]
  inhibition: 1.94%
[11]
  inhibition: 5.92%
[12]
  inhibition: 2.75%
[13]
  inhibition: 7.9%
[14]
  inhibition: 3.51%
[15]
  inhibition: 1.61%
[16]
  inhibition: 5.28%
[17]
  inhibition: 8.51%
[18]
  inhibition: -1.06%
[19]
  inhibition: -3.12%
[20]
  inhibition: -2.3%

## Cn1cc(C=C2C(=O)Nc3cccnc32)c2ccccc21
[1]
  inhibition: 42%
[2]
  inhibition: 0.71%
[3]
  inhibition: 3.75%
[4]
  inhibition: 5.59%
[5]
  inhibition: 25.2%
[12]
  inhibition: 3.7%
[13]
  inhibition: 0.13%
[14]
  inhibition: 4.42%
[15]
  inhibition: 10.1%
[16]
  inhibition: 12.8%
[17]
  inhibition: 42.2%
[18]
  inhibition: -1.82%
[19]
  inhibition: 0.18%
[20]
  inhibition: 3.56%

## N#Cc1c(NC(=O)c2cccc3ccccc23)sc2c1CCCC2
[1]
  inhibition: 9.27%
[2]
  inhibition: 2.64%
[3]
  inhibition: 1.48%
[4]
  inhibition: 2.95%
[5]
  inhibition: 5.82%
[6]
  inhibition: 5.35%
[7]
  inhibition: 5.82%
[8]
  inhibition: 3.1%
[9]
  inhibition: 3.6%
[10]
  inhibition: 5.18%
[11]
  inhibition: 2.2%
[12]
  inhibition: 1.52%
[13]
  inhibition: 3.88%
[14]
  inhibition: 3.2%
[15]
  inhibition: 5.26%
[16]
  inhibition: 12.3%
[17]
  inhibition: 7.06%
[18]
  inhibition: -0.23%
[19]
  inhibition: -0.56%
[20]
  inhibition: -4.41%

## COc1cc2ncn(-c3cc(O[C@@H](C)c4ccccc4Cl)c(C(N)=O)s3)c2cc1OC
[1]
  inhibition: 68.2%
[2]
  inhibition: 5.42%
[3]
  inhibition: 4.28%
[4]
  inhibition: -0.4%
[5]
  inhibition: 14%
[6]
  inhibition: 33.6%
[7]
  inhibition: 72.1%
[8]
  inhibition: 8.18%
[9]
  inhibition: 38.3%
[10]
  inhibition: 32.5%
[11]
  inhibition: 72%
[12]
  inhibition: -0.14%
[13]
  inhibition: 2.55%
[14]
  inhibition: 5.59%
[15]
  inhibition: 29.1%
[16]
  inhibition: 10.3%
[17]
  inhibition: 30.1%
[18]
  inhibition: -3.6%
[19]
  inhibition: -1.13%
[20]
  inhibition: -2.93%

## COc1ccccc1Nc1ncc(-c2ccccc2)o1
[1]
  inhibition: 47.7%
[2]
  inhibition: 3.68%
[3]
  inhibition: 5.01%
[4]
  inhibition: 0.49%
[5]
  inhibition: 11.1%
[6]
  inhibition: 5.4%
[7]
  inhibition: 6.88%
[8]
  inhibition: 3.68%
[9]
  inhibition: 5.75%
[10]
  inhibition: 9.37%
[12]
  inhibition: 6.08%
[13]
  inhibition: 1.59%
[14]
  inhibition: 5.04%
[15]
  inhibition: 11.2%
[16]
  inhibition: 8.59%
[17]
  inhibition: 11.2%
[18]
  inhibition: -1.24%
[19]
  inhibition: 2.11%
[20]
  inhibition: -1.37%

## CCCN1CCC=C(c2ccc(Nc3nc(Nc4ccccc4C(N)=O)c4cc[nH]c4n3)c(C)c2)C1
[1]
  inhibition: 37.2%
[2]
  inhibition: 1.94%
[3]
  inhibition: 4.17%
[4]
  inhibition: 78%
[5]
  inhibition: 94.9%
[6]
  inhibition: 5.97%
[7]
  inhibition: 24.3%
[8]
  inhibition: 18.6%
[9]
  inhibition: 58.3%
[10]
  inhibition: 9.36%
[11]
  inhibition: 25.8%
[12]
  inhibition: 7.2%
[13]
  inhibition: 11.6%
[14]
  inhibition: 24.3%
[15]
  inhibition: 61.2%
[16]
  inhibition: 8.87%
[17]
  inhibition: 17.4%
[18]
  inhibition: -3.15%
[19]
  inhibition: 0.8%
[20]
  inhibition: -0.42%

## Cc1ccc(C(=O)NC2CCCCC2)cc1-c1ccc(C(=O)NCC2CC2)cc1
[1]
  inhibition: 9.04%
[2]
  inhibition: 0.19%
[3]
  inhibition: 0.68%
[4]
  inhibition: 3.32%
[5]
  inhibition: 9.58%
[6]
  inhibition: 5.5%
[7]
  inhibition: 7.84%
[8]
  inhibition: 5.44%
[9]
  inhibition: 4.79%
[10]
  inhibition: 10.8%
[11]
  inhibition: 23%
[12]
  inhibition: -5.44%
[13]
  inhibition: 3.46%
[14]
  inhibition: 6.22%
[15]
  inhibition: 7.1%
[16]
  inhibition: 0.23%
[17]
  inhibition: 4.58%
[18]
  inhibition: 2.6%
[19]
  inhibition: 0.74%
[20]
  inhibition: -0.6%

## NS(=O)(=O)c1cccc(-c2ccc3c(NC(=O)C4CC4)n[nH]c3c2)c1
[1]
  inhibition: 5.08%
[2]
  inhibition: 0.47%
[3]
  inhibition: 1.64%
[4]
  inhibition: -7.23%
[5]
  inhibition: 5.72%
[6]
  inhibition: 2.41%
[7]
  inhibition: 1.62%
[8]
  inhibition: -0.14%
[9]
  inhibition: -1.66%
[10]
  inhibition: -2.8%
[11]
  inhibition: -2.02%
[12]
  inhibition: 6.3%
[13]
  inhibition: 3.46%
[14]
  inhibition: 3.46%
[15]
  inhibition: 5%
[16]
  inhibition: -4.15%
[17]
  inhibition: -1.21%
[18]
  inhibition: -0.76%
[19]
  inhibition: -1.91%
[20]
  inhibition: -1.3%

## COc1cc(C=NNc2ncnc3c2cnn3-c2ccccc2)ccc1O
[1]
  inhibition: 68.9%
[2]
  inhibition: 0.86%
[3]
  inhibition: 3.44%
[4]
  inhibition: 4.69%
[5]
  inhibition: 14.2%
[6]
  inhibition: 43.5%
[7]
  inhibition: 80.6%
[8]
  inhibition: 13.6%
[9]
  inhibition: 46.3%
[10]
  inhibition: 36.3%
[11]
  inhibition: 75.1%
[12]
  inhibition: 23.7%
[13]
  inhibition: 64.5%
[14]
  inhibition: 7.09%
[15]
  inhibition: 31.2%
[16]
  inhibition: 28.6%
[17]
  inhibition: 79%
[18]
  inhibition: 1.17%
[19]
  inhibition: 4.56%
[20]
  inhibition: -2.75%

## COc1ccc(-c2coc3ncnc(N)c23)cc1
[1]
  inhibition: 12.1%
[2]
  inhibition: 1.9%
[3]
  inhibition: 2.14%
[6]
  inhibition: 4.27%
[7]
  inhibition: 11.7%
[8]
  inhibition: 4.56%
[9]
  inhibition: 5.32%
[10]
  inhibition: 10.4%
[11]
  inhibition: 11%
[12]
  inhibition: 8.95%
[13]
  inhibition: 5.93%
[14]
  inhibition: 6.03%
[15]
  inhibition: 7.88%
[16]
  inhibition: 5.47%
[17]
  inhibition: 8.84%
[18]
  inhibition: -2.61%
[19]
  inhibition: -2.53%
[20]
  inhibition: -0.77%

## CCN1CCC(CC(=O)Nc2n[nH]c3nc(-c4cccs4)c(Br)cc23)CC1
[1]
  inhibition: 14.4%
[2]
  inhibition: -1.17%
[3]
  inhibition: -0.21%
[4]
  inhibition: -9.91%
[6]
  inhibition: 1.65%
[7]
  inhibition: 3.8%
[8]
  inhibition: 0.08%
[9]
  inhibition: -2.04%
[10]
  inhibition: -1.87%
[11]
  inhibition: -0.99%
[12]
  inhibition: 0.5%
[13]
  inhibition: 6.29%
[14]
  inhibition: -0.25%
[15]
  inhibition: -0.04%
[16]
  inhibition: 15.4%
[17]
  inhibition: -4.33%
[18]
  inhibition: -1.72%
[19]
  inhibition: -0.34%
[20]
  inhibition: -1.06%

## CCn1c(-c2nonc2N)nc2cnc(Oc3cccc(NC(=O)c4ccc(OCCN5CCOCC5)cc4)c3)cc21
[1]
  inhibition: 9.39%
[2]
  inhibition: 2.25%
[3]
  inhibition: 0.86%
[4]
  inhibition: 4.56%
[5]
  inhibition: 13%
[6]
  inhibition: 6.91%
[7]
  inhibition: 10.4%
[8]
  inhibition: 2.37%
[9]
  inhibition: 6.08%
[10]
  inhibition: 5.99%
[11]
  inhibition: 7.86%
[12]
  inhibition: 3.1%
[13]
  inhibition: 5%
[14]
  inhibition: 8.56%
[15]
  inhibition: 11%
[16]
  inhibition: 3.92%
[17]
  inhibition: 7.72%
[18]
  inhibition: -0.56%
[19]
  inhibition: -0.69%
[20]
  inhibition: -4.21%

## COc1cc2ncn(-c3cc(O[C@H](C)c4ccccc4Cl)c(C(N)=O)s3)c2cc1OC
[1]
  inhibition: 95.3%
[2]
  inhibition: 2.17%
[3]
  inhibition: 2.07%
[4]
  inhibition: 10.3%
[5]
  inhibition: 32.2%
[6]
  inhibition: 18.2%
[7]
  inhibition: 51.8%
[8]
  inhibition: 19.5%
[9]
  inhibition: 54.8%
[10]
  inhibition: 20.7%
[11]
  inhibition: 63.8%
[12]
  inhibition: 14.8%
[13]
  inhibition: 17.8%
[14]
  inhibition: 10.7%
[15]
  inhibition: 36.5%
[16]
  inhibition: 7.81%
[17]
  inhibition: 40.7%
[18]
  inhibition: 2.69%
[19]
  inhibition: 6.05%
[20]
  inhibition: 1.76%

## COc1cccc(-n2ncc3c(N/N=C/c4cccc(F)c4)ncnc32)c1
[1]
  inhibition: 51.1%
[2]
  inhibition: 1.84%
[3]
  inhibition: 2.7%
[4]
  inhibition: 9.51%
[5]
  inhibition: 9.99%
[6]
  inhibition: 2.64%
[7]
  inhibition: 18.3%
[8]
  inhibition: 3.55%
[9]
  inhibition: 9.3%
[10]
  inhibition: 4.94%
[11]
  inhibition: 19.5%
[12]
  inhibition: 7.02%
[13]
  inhibition: 24.4%
[14]
  inhibition: 3.12%
[15]
  inhibition: 10.6%
[16]
  inhibition: 0.4%
[17]
  inhibition: 57.2%
[18]
  inhibition: -0.72%
[19]
  inhibition: 2.55%
[20]
  inhibition: 9.4%
